The list is not random: actives were taken first. Their share in the collection is about 10%.
G9a block = inhibitors of human histone lysine methyltransferase G9a. Q96KQ7. G9a H3K9 monomethylation, AlphaScreen, 2 h. Potency, µM (series often up to 102 µM), actives largely listed as inhibitors. hit rate 8.8% among 350,000. AID 504332; further: nearly all actives have a fitted effect of over 75% in size
Target sequence (Q96KQ7 913-1193 limits assumed): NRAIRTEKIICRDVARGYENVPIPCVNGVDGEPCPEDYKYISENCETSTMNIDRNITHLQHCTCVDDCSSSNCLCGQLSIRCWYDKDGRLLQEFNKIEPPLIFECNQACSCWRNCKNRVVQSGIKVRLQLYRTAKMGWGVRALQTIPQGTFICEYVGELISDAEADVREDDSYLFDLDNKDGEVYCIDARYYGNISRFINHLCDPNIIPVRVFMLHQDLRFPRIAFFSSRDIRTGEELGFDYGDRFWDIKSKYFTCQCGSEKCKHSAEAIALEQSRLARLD
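G9a (20 nM) preincubated 15 min RT with compounds, then 500 nM biotinylated H3K9 peptide and 20 uM SAM added; 2 h RT reaction. Monomethyl-H3K9 product detected by AlphaScreen with anti-H3K9me1 antibody, streptavidin donor and anti-rabbit IgG acceptor beads.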
CtBP-E1A inh = CtBP/E1A binding inhibition. AID 651724. AlphaScreen GST-E1A/His-CtBP binding, 1536-well; active compounds read low. activity change, % (no concentration beside the values). hit rate 0.49% among 340,000; in the data active means activity change below about -65%; inconclusive means mostly about -30% to -63%
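GST-E1A and His-tagged CtBP (125 nM each as 5X stock) were preincubated with pin-transferred compound for 2 h at 37 °C in the dark, then glutathione donor and nickel acceptor beads were added for 1 h before AlphaScreen reading.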
Six1-Eya2 blk = inhibitors of human Six1/Eya2 interaction; AlphaScreen GST-Six1/His-Eya2 binding, biochemical; active compounds read low; hit rate 0.56% among 360,000; activity change, % (test concentration not listed); AID 651725; in the data active means activity change below about -65%; inconclusive means mostly about -30% to -63%
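Six1/Eya2 binding was read as AlphaScreen signal after compounds were pinned into GST-Six1 plus His-tagged Eya2 (5X stock 250/500 nM) in pH 8.0 Tris/NaCl/TCEP buffer, beads added, then incubated 1 h, 37 C, dark.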
HP1b binding inh = HP1-beta chromodomain-methylated histone interaction inhibition. AlphaScreen HP1-beta / biotin-H3K9me3 peptide binding. Potency, µM (titrated, usually from 114 µM), usual class: inhibitors. P83916. AID 540317. hit rate 0.56% among 390,000; further: nearly all actives have a fitted effect of over 70% in size
Target sequence (P83916 whole entry, looked up): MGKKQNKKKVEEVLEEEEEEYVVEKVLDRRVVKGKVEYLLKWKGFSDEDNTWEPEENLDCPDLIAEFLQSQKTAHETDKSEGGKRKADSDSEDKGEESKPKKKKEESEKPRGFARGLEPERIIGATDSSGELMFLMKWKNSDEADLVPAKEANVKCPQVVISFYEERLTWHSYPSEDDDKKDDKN
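Compound inhibition of the preformed complex between 50 nM HP1-beta and 50 nM biotinylated H3K9me3 peptide was read by AlphaScreen. Buffer was PBS pH 7.4 with 0.01% Tween-20. Incubations ran 30 min at room temperature, with 10 ug/mL donor/acceptor beads.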
BAZ2B block = BAZ2B (human) inhibition | Q9UIF8 | AlphaScreen BAZ2B-H3K14Ac peptide displacement | Potency, µM (titrated, usually from 114 µM), actives largely listed as inhibitors | hit rate 4.4% among 360,000 | AID 504333; further: nearly all actives have a fitted effect of over 60% in size
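Compounds, titrated to a top concentration of 110 uM, were incubated 30 min at room temperature with preformed BAZ2B/acetyl-K14 H3 peptide complex (50 nM each). Proximity signal was measured by AlphaScreen after 20 min with beads.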
JMJD2A Tudor = JMJD2A Tudor domain (human) inhibition | O75164 | AlphaScreen JMJD2A-Tudor / H3K4me3 peptide binding | Potency, µM (highest dose often 114 µM), hits mostly inhibitors | hit rate 4.4% among 390,000; further: nearly all actives have a fitted effect of over 50% in size
Numbers stand for hits; . = inactive; ? = inconclusive; / = not tested or not shown; ! = not active in a repeat; [ ] = remark or other dose. Unless noted, the call rests on the fitted dose curve; in most records, active means well fitted inhibition curve with a large enough effect; inconclusive means small, poorly fitted or top-dose-only effect; inactive means no such curve, though single readings can be large or run the other way.

SMILES	G9a block	CtBP-E1A inh	Six1-Eya2 blk	HP1b binding inh	BAZ2B block	JMJD2A Tudor
CCOC(=O)C1=C(C)N(c2ccccc2)C(=O)/C1=C\c1ccco1	40µM	.	.	.	.	?
O=S(=O)(c1ccccc1)c1nc(-c2ccc(F)cc2)oc1NCc1ccccc1	.	/	/	.	.	.
Cc1csc2nc(COC(=O)CNC(=O)c3ccccc3Cl)cc(=O)n12	.	/	/	.	.	.
Brc1ccccc1OCCN1CCCC1	/	.	.	79µM	/	20µM
Cc1cc(C(=O)Nc2cccc(/C=C/C(=O)O)c2)c(C)o1	?	.	.	.	.	.
CC(C)NC(=S)N/N=C1\CCCCC1C1CCCCC1 (stereo not given)	22.4µM	?	?	.	?	?
Cc1ccc(Nc2nc(-c3c(C)n(C)n(-c4ccccc4)c3=O)c(C)s2)cc1	50.1µM	.	.	.	?	?
Cc1cccc2sc(N(CCN(C)C)C(=O)c3ccc4ccccc4c3)nc12	40µM	/	.	.	?	?
CCOc1ccc(N(C)C(CNS(=O)(=O)c2ccccc2)c2ccccc2)cc1 (stereo not given)	11µM	/	/	?	11µM	28µM
C=CCn1c(O)c(CN2CCCCC2)c(C)c(C#N)c1=O	50µM	.	.	.	.	.
O=C(Cc1ccccc1)NNC(=O)Cc1ccccc1	.	/	.	.	.	.[11.4 µM]
C=CC(=O)c1ccc(CCCCCC)cc1	11µM	/	/	/	/	/
Fc1ccc(F)c(C2=NNC(=NCC3CCCO3)SC2)c1 (stereo not given)	?	.	.	.	?	.
CN(C)/C=C1\NC(=S)N(c2ccc(Cl)cc2)C1=O	5.6µM	.	.	?	?	45µM
CCOc1ccc(-c2cc(CCCC(=O)NCCc3ccc(OCC)c(OCC)c3)no2)cc1	.	/	/	.	.	.
Cn1cccc1/C=C(\C#N)C(N)=S	50µM	.	.	.	?	.
Cc1ccc(S(=O)(=O)c2cn(C)c3cc(N4CCCCCC4)c(F)cc3c2=O)cc1	.	/	/	.	.	.
O=C(COC(=O)C1CCN(c2ccc(C(F)(F)F)cn2)CC1)NCc1ccc(F)cc1	.	.	.	.	.	.
COc1cccc(NC(=O)CSC2=Nc3ccccc3C3=NC(CC(=O)NCCc4ccccc4)C(=O)N23)c1 (stereo not given)	.	/	/	.	.	.
CCOC(=O)CCCCC(=O)c1[nH]c(=O)[nH]c1CSc1nc(C)cc(C)n1	?	.	.	.	?	.
Cc1cc(C)c2nc(NNC(=O)c3ccc(S(=O)(=O)N4CC(C)CC(C)C4)cc3)sc2c1 (stereo not given)	28µM	.	.	.	10µM	16µM
CCCn1nnnc1NC(=O)c1ccc(C)cc1Cl	22µM	.	.	.	56µM	?
Cc1cccc(N=NC(=S)NNc2cccc(C)c2)c1	/	?	?	45µM	/	25µM
COc1ccc(/C=C2\CCCC(C(=O)C(F)(F)F)=C2O)cc1OC	8.9µM	/	/	/	?	/
CN(C)CCCNS(=O)(=O)c1ccc(NC2CCCCCC2)c([N+](=O)[O-])c1	71µM	.	.	.	?	?
SMILES	G9a block	CtBP-E1A inh	Six1-Eya2 blk	HP1b binding inh	BAZ2B block	JMJD2A Tudor
COc1ccc2[nH]c3c(c2c1)CCN1C(=O)C(CC(=O)NCc2ccc(OC)c(OC)c2)C[C@H](C(=O)N2CCOCC2)[C@@]31C (stereo not given in full)	/	.	.	.	/	.
Cc1nn(C(=O)COc2ccccc2Br)c(C)c1Sc1ccccc1	.	/	/	.	.	.
COc1ccc(OC)c(NC(=O)C2CCN(S(=O)(=O)c3ccc4c(c3)OCCO4)CC2)c1	50µM	.	.	.	.	.
CCN(CC)c1ccc(CNCCCSc2nnnn2C)cc1	.	/	/	.	?	?
Cc1ccc(/C=N/n2c(COc3ccccc3)n[nH]c2=S)s1	.[0.501 µM]	.	.	.	?	56µM
CC(Sc1nnc(N)s1)C(=O)Nc1ccc2c(c1)OCO2 (stereo not given)	44.7µM	.	.	.	.	.
CC1CC(C)(C)CC2(C1)NC(=O)N(CC(=O)N1CCN(S(=O)(=O)c3ccc(F)c(F)c3F)CC1)C2=O (stereo not given)	/	.	.	.	/	20µM
CCOc1ccccc1CNC(=O)C1CCN(c2nc3ccccc3nc2C(F)(F)F)CC1	.	/	/	.	.	.
CN(C)CCN(C(=O)/C=C/c1cccs1)c1nc2c(F)cc(F)cc2s1	?	.	.	?	?	40µM
Cc1ccc(-c2cc(C(=O)N3CCN(c4ccc(F)cc4)CC3)c3ccccc3n2)o1	45µM	.	.	.	40µM	56µM
C/C(=N\Nc1nc2c(s1)CCCC2)c1ccc(Cl)cc1	?	.	.	.	44.7µM	?
CCOC(=O)c1c(C)[nH]c(C)c1S(=O)(=O)N(C)CC(=O)Nc1cc(Cl)ccc1OC	.	/	/	.	.	.
Cc1cccc(C(=O)NCC(=O)OC(C(=O)Nc2cc(C(F)(F)F)ccc2Cl)c2ccccc2)c1 (stereo not given)	/	/	/	/	/	.
CCOC(=O)CNC(=O)CSc1ccc2nnc(-c3ccc(F)cc3)n2n1	31.6µM	.	.	.	.	.
Cc1ccc(C)c(N2CCN(C(=O)c3cnc4c(-c5ccccc5)c(C)nn4c3C)CC2)c1	.	/	/	.	.	.
CC1CCN(CC(=O)Nc2ccc(S(=O)(=O)NC3CC3)cc2)CC1	14µM	/	.	?	50µM	20µM
COc1cccc(-c2cc(=O)c3cc(NC(=O)c4ccc(N(C)C)cc4)ccc3[nH]2)c1	31.6µM	.	.	.	79.4µM	.
CCn1ccc2cc(S(=O)(=O)N3CCC(C(=O)NCCc4ccc(C)cc4)CC3)ccc21	.	/	/	.	.	.
C/C(=N\NC(=O)c1ccc(F)cc1)c1ccc(N2CCOCC2)cc1	.	.	.	.	.	.
Cc1cc(=O)[nH]c(SCc2cn3ccccc3n2)n1	50µM	.	.	.	.	.
Cc1ccc(Cl)cc1N1CCN(c2ncnc3onc(C)c23)CC1	.	/	/	.	.	.
COc1ccc(C)cc1-n1c(=O)c2ccccc2c2ccccc2c1=O	18µM	.	.	.	?	.
Cc1ccc2nc(COc3ccccc3NC(=O)c3ccccc3F)cc(=O)n2c1	.	/	/	.	.	.
Cc1nn(S(=O)(=O)c2ccc(Cl)cc2)c(C)c1Sc1ccc([N+](=O)[O-])cc1	.	.	.	.	.	.
O=C(Nc1cc(S(=O)(=O)N2CCOCC2)ccc1N1CCCC1)C1CC1	40µM	.	.	.	.	.
Cc1cc(C)cc(NC(=O)CCCc2nc(-c3ccco3)no2)c1	.	/	/	.	.	.
CCn1c(C(=O)Nc2c(C)cccc2C)cc2sc(Cl)cc21	.	/	/	.	.	.

High-throughput results deposited in PubChem by National Center for Advancing Translational Sciences (NCATS).
